# Test results taken from article PMC5540273 (PLoS ONE, 2017).
# Columns and labels:
# Settings in all cases: concentration: 1 μM,replicates: in singlicate; n = 1
# SNARK = test system: T1, SNARK
# T1 construct: gene NUAK2
# SNRK = test system: SNRK
# SRC = test system: SRC
# SRMS = test system: SRMS
# SRPK1 = test system: SRPK1
# SRPK2 = test system: SRPK2
# SRPK3 = test system: SRPK3
# STK16 = test system: STK16
# STK33 = test system: STK33
# STK35 = test system: STK35
# 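Note: KINOMEscan kinase panel screen.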
Structure (SMILES),%Inh (SNARK) [%],%Inh (SNRK) [%],%Inh (SRC) [%],%Inh (SRMS) [%],%Inh (SRPK1) [%],%Inh (SRPK2) [%],%Inh (SRPK3) [%],%Inh (STK16) [%],%Inh (STK33) [%],%Inh (STK35) [%]
Cl.Cl.NC[C@H](CC1CCCCC1)NC(=O)c1ccc(-c2ccnc3[nH]ccc23)s1 [GSK1581428],98.3,0,17,0,85,12,91.6,54,98.4,63
Cn1ccc2ncnc(Oc3ccc(NC(=O)Nc4cccc(C(F)(F)F)c4)c(F)c3)c21,0,0,2,0,23,49,23,0,64,4
O=c1[nH]cc(-c2ccc(O)cc2)c2sc(-c3ccncc3)cc12 [GSK1033723],8,0,0,0,21,5,0,22,0,0
Cc1nnc(-c2ccc3occ(-c4ccc(S(C)=O)cc4)c3n2)o1 (stereo not shown),0,0,0,0,0,0,0,11,0,45
CS(=O)(=O)c1cccc(CNc2nc(Nc3ccc4c(c3)[C@@H]3C[C@@H]4CNC3=O)ncc2C(F)(F)F)c1,97.6,0,0,0,91.6,0,49,97.3,0,0
Cc1ccc(CC(=O)N2CCc3cc(-c4cn(C)c5ncnc(N)c45)ccc32)cc1 [GSK2634758],37,8,0,6,13,31,10,100,0,5
CSc1nccc(-c2c(-c3ccc(F)cc3)ncn2CCCN2CCOCC2)n1.Cl [SB-217146],0,1,10,35,0,0,0,0,0,0
Cl.c1ccc(Oc2ccc(Nc3ccnc4cc(-c5ccc(CN6CCNCC6)o5)ccc34)cc2)nc1 [GW567142],14,0,34,89,0,7,0,0,24,57
O=C(Nc1cccc(C(F)(F)F)c1)c1cccc(Oc2ccc3nccn3n2)c1,0,1,17,0,3,0,4,7,22,8
C[C@@H](Oc1cc(-n2cnc3cc(-c4ccncc4)ccc32)sc1C(N)=O)c1ccccc1Cl [GSK479719],95.4,3,26,0,89,0,64,46,1,0
COc1cc(Nc2nccc(N3CCC(NC(=O)c4cccc(C#N)c4)C3)n2)cc(OC)c1OC (stereo not shown) [GSK1379751],3,0,22,0,49,24,0,64,0,0
COc1cccc(CNC(=O)NC2CCN(c3ccnc(Nc4cc(OC)c(OC)c(OC)c4)n3)C2)c1 (stereo not shown) [GSK1379765],45,0,24,0,39,0,73,64,0,8
CS(=O)(=O)Nc1ccc(-c2ccnc3[nH]ccc23)cc1 [GSK993273],40,0,0,0,77,0,75,81,5,15
CCNCC(Cc1ccccc1)NC(=O)c1cc(Br)c(-c2ccnc3[nH]ccc23)s1.Cl.Cl (stereo not shown) [GSK1383280],93.1,0,14,0,56,0,0,51,95.9,0
Cc1ccc2c(-c3ccnc(Nc4ccc(C(F)(F)F)cc4)n3)cnn2n1 [GW819776],0,0,0,28,14,0,26,48,52,0
c1ccc(Oc2ccc(Nc3ccnc4ccc(-c5ccccn5)cc34)cc2)cc1 [GW407034],0,0,17,94.9,0,0,17,0,0,31
CCn1c(-c2nonc2N)nc2cncc(CNC3CCNCC3)c21.Cl [SB-747651],13,0,0,0,23,0,0,15,0,0
O=C(NOCC1CC1)c1cc(Br)c(F)c(F)c1Nc1ccc(I)cc1Cl,0,0,2,0,0,0,0,20,0,0
CS(=O)c1ccc(-c2coc3ccc(-c4n[nH]c(=O)o4)cc23)cc1 (stereo not shown),21,10,22,0,0,1,0,52,0,9
Cl.Nc1n[nH]c2cc(-c3ccccn3)ccc12 [GSK2189892],18,0,0,0,0,0,0,22,0,0
CC(C(=O)NC1CCN(c2ccnc(Nc3ccc(F)cc3)n2)C1)c1ccc(Cl)cc1 (stereo not shown) [GSK1379713],0,0,0,0,20,0,18,0,5,0
NC(=O)c1ccc(-c2cc3ncnc(SCC(=O)O)c3s2)cc1,0,0,0,0,0,0,0,54,0,0
COc1cc2nccc(Nc3ccc(Oc4ccccc4)cc3)c2cc1OC.Cl [GI261656],0,0,47,99.9,31,21,0,0,0,24

Structure (SMILES),%Inh (SNARK) [%],%Inh (SNRK) [%],%Inh (SRC) [%],%Inh (SRMS) [%],%Inh (SRPK1) [%],%Inh (SRPK2) [%],%Inh (SRPK3) [%],%Inh (STK16) [%],%Inh (STK33) [%],%Inh (STK35) [%]
Cc1ccc(Nc2ccnc(Nc3ccc4c(c3)CS(=O)(=O)C4)n2)cc1O.Cl [GW579362],52,6,99.9,87,99.2,18,83,98.5,89,22
CC(=O)Nc1ccc(-c2cc3ncnc(SCC(=O)O)c3s2)cc1,15,0,11,13,0,0,13,32,0,20
COc1ccc(Nc2nccc(N3CCC(NC(=O)c4cccc(C#N)c4)C3)n2)cc1 (stereo not shown) [GSK1379730],0,0,19,0,36,0,0,2,10,0
O=C(Nc1cccc(Oc2ccc3nccn3n2)c1)Nc1cccc(C(F)(F)F)c1,0,0,0,0,0,0,14,9,21,0
C[C@@H]1CNc2c(sc3ccc4nc(-c5ccncc5)ccc4c23)C(=O)N1,53,11,1,0,23,0,31,13,60,0
CC(C)S(=O)(=O)N1CCN(Cc2ccc3c(c2)nc(NC(=O)c2ccsc2)n3C[C@H](O)c2ccccc2)CC1 [GW635815],23,0,96.3,1,0,0,0,83,60,0
CC(=O)c1c(-c2ccncc2)[nH]c(-c2ccncc2)c1C [GW493036],0,0,0,0,24,16,0,28,0,0
CN(c1ccccc1CNc1nc(Nc2ccc3c(c2)CC(=O)N3)ncc1C(F)(F)F)S(C)(=O)=O,93.4,0,70,0,46,0,39,99.9,68,0
O=C(NCC1CC1)c1ccc(-c2cc(C(=O)NC3CC3)ccc2F)cc1 [GW810445],0,0,9,2,0,0,0,4,0,0
Cc1cccc(-c2nc(Nc3ccncc3)c3sccc3n2)n1 [GW869641],29,25,12,21,7,0,24,16,27,1
COC(=O)c1cccc(NC(=O)NC2CCN(c3ccnc(NCc4ccc(F)cc4)n3)CC2)c1 [GSK1379860],0,0,0,0,61,0,0,0,0,0
Cn1cc(-c2cccc3c(N)c(C(N)=O)nnc23)cn1,9,11,0,24,45,11,39,11,27,8
CCCC(=O)Nc1n[nH]c2ncccc12 [SB-601436],0,0,0,4,16,0,10,3,0,0
C[C@@H]1CCN(C(=O)N2CCCC2)C[C@@H]1N(C)c1ncnc2[nH]ccc12,61,18,0,0,8,3,14,0,0,0
NC(=O)Nc1sc(-c2ccc(F)cc2)cc1C(N)=O [GW789449],75,6,55,18,81,35,90.6,26,0,0
COc1cc2c(Nc3ccc(NC(=O)c4ccccc4)cc3)ncnc2cc1OCCCN1CCOCC1 [GSK301329],7,0,20,19,0,0,2,12,41,4
Cc1ccc(C(=O)Nc2ccc(Oc3ccc4nc(NC(=O)C5CC5)cn4c3)c(F)c2)c(=O)n1-c1ccccc1,0,0,11,0,0,23,25,17,24,0
CCN1CCN(CCCC(=O)Nc2n[nH]c3nc(-c4ccc(O)cc4)c(Br)cc23)CC1 [SB-731579],0,0,0,0,0,0,13,2,0,0
CN1CCN(CCCNc2nccc(-c3c(-c4ccc(F)cc4)nn4cc(C(N)=O)ccc34)n2)CC1 [GW622475],14,0,19,0,43,0,1,25,26,0
C[C@@H](Oc1cc(-n2cnc3cc(-c4cnn(C)c4)ccc32)sc1C(N)=O)c1ccccc1Cl [GSK580432],98.4,0,84,0,98.2,42,85,51,0,3
CN1CCN(CCNc2nc3cc(Oc4ccc(NC(=O)Nc5cc(C(F)(F)F)ccc5F)cc4)ccc3[nH]2)CC1.Cl.Cl [GW768504],0,0,0,18,9,0,10,0,0,0
O=C(Nc1ccc(Oc2ccc3nc(NC(=O)C4CC4)cn3n2)c(F)c1)c1cccn(-c2ccccc2)c1=O,0,3,10,0,14,16,24,0,23,0
O=C(Nc1ccccc1)c1cccc(Oc2ccc3nccn3n2)c1,0,0,0,0,2,0,0,0,12,0

Structure (SMILES),%Inh (SNARK) [%],%Inh (SNRK) [%],%Inh (SRC) [%],%Inh (SRMS) [%],%Inh (SRPK1) [%],%Inh (SRPK2) [%],%Inh (SRPK3) [%],%Inh (STK16) [%],%Inh (STK33) [%],%Inh (STK35) [%]
COC(=O)c1cccc(NC(=O)NC2CCN(c3ccnc(Nc4cc(OC)c(OC)c(OC)c4)n3)C2)c1 (stereo not shown) [GSK1379767],21,0,19,0,35,45,4,61,0,0
Cc1n[nH]c2cc(Nc3ccnc(Nc4cccc(CN5CCOCC5)c4)n3)ccc12 [GW682569],25,0,77,0,92.2,13,65,90.8,0,0
N#Cc1cccc(C(=O)NC2CCN(c3ccnc(Nc4ccc(F)cc4)n3)C2)c1 (stereo not shown) [GSK1379708],0,0,5,0,40,0,0,12,0,0
CCOC(=O)N1CCC(n2cnc(-c3ccc(F)cc3)c2-c2ccnc(N)n2)CC1 [SB-219952],0,10,0,0,9,0,28,6,0,38
Cn1ccc2ncnc(Oc3ccc(NC(=O)Nc4cccc(C(F)(F)F)c4)c(Cl)c3)c21,0,0,7,0,45,0,0,4,60,0
FC(F)(F)c1cc(Br)cc(Nc2nccc(-c3cnn4ncccc34)n2)c1 [GW810578],47,0,39,6,9,0,0,42,12,9
O=C(Nc1n[nH]c2cc(-c3ccco3)ccc12)C1CC1 [SB-737447],11,9,0,3,62,0,66,49,0,0
Cn1ccc2ncnc(Oc3ccc(NC(=O)Nc4ccnc(C(F)(F)F)c4)c(Cl)c3)c21,0,0,13,0,49,0,0,0,0,15
COC(=O)Nc1nc2cc(Oc3ccc(NC(=O)Nc4cc(C(F)(F)F)ccc4Cl)cc3)ccc2[nH]1.Cl [GW697465],0,0,1,0,41,32,3,0,57,0
CNC(=O)c1ccccc1Nc1nc(Nc2cccc(CS(C)(=O)=O)c2)ncc1C.O=CO [GSK1520489],99,0,100,95.1,95.4,24,75,99.3,93.2,34
CCn1c(-c2nonc2N)nc2cncc(Br)c21 [SB-738004],31,0,0,0,0,36,0,27,13,0
Cn1ccc2ncnc(Oc3ccc(NC(=O)Nc4cncc(C(F)(F)F)c4)c(Cl)c3)c21,0,0,5,0,73,0,0,4,8,0
Cc1cccc2c(-c3ccncc3)c(-c3ccc(F)cc3)nn12.Cl [GW461487],17,0,0,0,0,0,100,4,0,0
OCCn1cc(-c2cnc3nnn(Cc4ccc5ncccc5c4)c3n2)cn1,0,0,0,0,0,4,0,0,0,0
CN(c1cccc(CNc2nc(Nc3ccc4c(c3)CC(=O)N4)ncc2C(F)(F)F)c1)S(C)(=O)=O,76,0,4,0,73,0,31,90.2,0,8
COc1cc2ncn(-c3cc(OCC4CCCCC4)c(C(N)=O)s3)c2cc1OC [GSK204559],15,0,21,0,84,0,31,4,12,30
C[C@@H]1CNc2c(sc3ccc4nc(-c5ccc(O)cc5)ccc4c23)C(=O)N1,85,2,0,0,0,0,24,30,78,9
Cn1ccc2ncnc(Oc3ccc(NC(=O)Nc4cnn(C(C)(C)C)c4)c(Cl)c3)c21,10,0,82,0,74,11,0,16,7,0
Cn1ccc2ncnc(Oc3ccc(NC(=O)Nc4cc(C(C)(C)C)on4)c(Cl)c3)c21,0,13,44,0,80,0,0,2,64,30
CC(=O)Nc1nc2cnc(Nc3cc(NC(=O)c4cccc(CC(C)(C)C#N)c4)ccc3C)nc2s1,0,17,56,0,46,0,9,25,0,0
Nc1nccc(-c2ccc3c(N)n[nH]c3c2)n1 [GSK1034945],35,0,0,0,67,0,55,29,0,0
